# Screens as filed in PubChem.
# The full list was thinned out, with hits kept by preference.
# 12-LOX inh – Primary qHTS assay for inhibitors of human arachidonate 12S-lipoxygenase (ALOX12): Round 2; Potency, µM (highest dose often 108 µM), for inactives: top-dose activity change, negative = inhibition, actives largely listed as inhibitors; Polyunsaturated fatty acid lipoxygenase ALOX12 (Homo sapiens), P18054; 580,000 compounds, 1.1% hits; AID 1671190, 2021; purified 12hLO, xylenol orange hydroperoxide absorbance; further: potency means the concentration at half of the fitted maximal effect
# Target sequence (P18054 whole entry, looked up): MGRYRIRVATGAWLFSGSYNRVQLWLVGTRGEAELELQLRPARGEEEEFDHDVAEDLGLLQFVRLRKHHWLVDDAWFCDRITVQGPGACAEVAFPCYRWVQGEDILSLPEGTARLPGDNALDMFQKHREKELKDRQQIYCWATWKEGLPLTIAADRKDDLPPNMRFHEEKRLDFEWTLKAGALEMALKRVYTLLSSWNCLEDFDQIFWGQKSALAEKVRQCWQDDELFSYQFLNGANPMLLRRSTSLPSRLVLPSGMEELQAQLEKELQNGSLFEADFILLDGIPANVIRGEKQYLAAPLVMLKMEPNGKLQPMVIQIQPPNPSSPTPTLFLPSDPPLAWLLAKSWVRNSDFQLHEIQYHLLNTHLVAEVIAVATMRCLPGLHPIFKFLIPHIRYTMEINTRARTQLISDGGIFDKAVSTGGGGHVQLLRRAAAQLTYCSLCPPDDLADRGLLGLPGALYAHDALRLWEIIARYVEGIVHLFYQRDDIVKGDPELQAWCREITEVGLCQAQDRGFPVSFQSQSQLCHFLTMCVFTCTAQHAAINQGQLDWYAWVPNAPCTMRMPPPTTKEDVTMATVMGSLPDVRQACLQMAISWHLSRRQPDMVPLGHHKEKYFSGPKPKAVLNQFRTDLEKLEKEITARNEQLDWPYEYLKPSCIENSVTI
#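 Purified human 12hLO at 150 nM in 25 mM Hepes, 0.01% Triton X-100, pH 7.0, preincubated 15 min at room temperature with compound. Reaction started with 40 uM arachidonic acid, 30 min at room temperature. Hydroperoxide measured by Fe-xylenol orange, 573/405 nm absorbance ratio.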
# DT40 TDP1 no CPT – qHTS for Inhibitors of human tyrosyl-DNA phosphodiesterase 1 (TDP1): qHTS in cells in absence of CPT | DT40 Tdp1-/- hTDP1 cells, no CPT, ATP luminescence, 48 h | Potency, µM (top dose mostly 46.2 µM), for inactives: at the top dose activity change, negative = growth inhibition, most hits filed as inhibitors | 420,000 compounds, 15% hits | AID 686978, 2013; further: potency means the concentration at half of the fitted maximal effect; nearly all actives have a fitted effect of over 55% in size
#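 Seeded 400 DT40-hTDP1 cells/well (vehicle DMSO, no 20 nM CPT); pinned compounds; ≥48 hr at 37 °C; CellTiter-Glo luminescence as viability measure.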
# DT40 TDP1 CPT – qHTS for Inhibitors of human tyrosyl-DNA phosphodiesterase 1 (TDP1): qHTS in cells in presence of CPT | chicken DT40 Tdp1-/-;hTDP1 cells + 20 nM CPT, ATP luminescence, 48 h | Potency, µM (titrated, usually from 46.2 µM), for the others: at the highest dose activity change, negative = growth inhibition, usual class: inhibitors | 420,000 compounds, 12% hits; further: potency means the concentration at half of the fitted maximal effect; nearly all actives have a fitted effect of over 55% in size
#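 Cell growth measured by CellTiter-Glo luminescence after a minimum 48 h, 37 C compound exposure with 20 nM CPT in Tdp1-knockout DT40 cells stably expressing hTDP1, seeded 400/well; qHTS titration format.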
# IL1B secr inh – qHTS for Inhibitors of Inflammasome Signaling: IL-1-beta AlphaLISA Primary Screen; THP-1 LPS/ATP IL-1B secretion, AlphaLISA, 16 h; stronger effect = lower value; activity change, % at 57.5 µM; 360,000 compounds, 4.7% hits; AID 743279, 2014; in the data active means activity change below about -50%; inconclusive means mostly about -30% to -49%
#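 THP-1 cells pretreated 1 hr with compounds (up to 57.5 uM final), then stimulated with LPS (250 ng/mL final) plus ATP (1.25 mM final); secreted IL-1B measured by AlphaLISA after 16 hr, decreased signal indicating inhibition.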
# HT1080 IDH1KD tx – qHTS for induction of synthetic lethality in tumor cells producing 2HG: qHTS for the HT-1080-IDH1KD cell line; HT-1080 IDH1 knockdown viability, ATP luminescence, 48 h; Potency, µM (highest dose often 46.1 µM), for inactives: at the top dose activity, negative = toxicity, actives largely listed as cytotoxic; 360,000 compounds, 2% hits;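 further: potency means the concentration at half of the fitted maximal effect; 0% = DMSO wells and -100% = cell-free medium wells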
#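 After a 2 h attachment period, IDH1KD HT-1080 cells took pin-transferred compound for 48 h at 37 °C; ATP-based luminescence after 10 min room-temperature reagent incubation reported viability.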
# HT1080NT lethal – qHTS for induction of synthetic lethality in tumor cells producing 2HG: qHTS for the HT-1080-NT fibrosarcoma cell line. HT-1080-NT fibrosarcoma viability, CellTiter-Glo ATP luminescence, 48 h. Potency, µM (top dose mostly 46.1 µM), without a hit: at the top dose activity, negative = less viability, hits mostly cytotoxic. 360,000 compounds, 1.6% hits;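 further: NT is the 2HG producing partner of a matched IDH1 knockdown line; potency means the concentration at half of the fitted maximal effect; 0% = DMSO-treated cells and -100% = media-only wells without cells; nearly all actives have a fitted effect of over 55% in size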
#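 HT-1080-NT fibrosarcoma cells (2HG-overproducing), 750 cells/well in RPMI with 5% FBS, dosed after 2 h and incubated 48 h at 37C. CellTiter-Glo luminescence normalized to DMSO and no-cell wells; concentration-response curves fitted and classed.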
# * hit, by the source's call; ? = inconclusive; . = no result given; [ ] = dose if it differs, or a comment. Unless noted, the call rests on the fitted dose curve; in most records, active means well fitted curve in the direction sought with a large enough effect; inconclusive means small, poorly fitted or top-dose-only effect, or another doubt; inactive means no such curve, though single readings can be large; an effect the other way counts as inactive or inconclusive. Unless noted, on the % scale 0 is the no-effect control and ±100 the full control effect.
SMILES,12-LOX inh,DT40 TDP1 no CPT,DT40 TDP1 CPT,IL1B secr inh,HT1080 IDH1KD tx,HT1080NT lethal
CN(CCC(O)c1ccccc1)Cc1cn(-c2ccccc2)nn1 (stereo not drawn),35%,.,.,.,.,.
CCc1cc(C(c2ccc(F)cc2)N2CCN(CC)CC2)c(NC(=O)c2ccco2)s1 (stereo not drawn),10µM*,.,.,.,.,.
CCOc1ccc(Nc2ncnc3c2cnn3-c2ccc(F)cc2)cc1,-20%,-25%,-19%,.,.,.
CCc1cccc(NC(=O)C2CCN(S(=O)(=O)c3c(C)noc3C)CC2)c1,12%,-22%,9%,7,-5%,-17%
CCCS(=O)(=O)N1CCCC(C(=O)N2CCC(Cc3ccccc3)CC2)C1 (stereo not drawn),0%,15µM*,?,-21,0%,5%
CCC(C(=O)NCCC1=CCCCC1)c1ccccc1 (stereo not drawn),-17%,15µM*,?,-1,6%,12%
COc1ccc(CNC(=O)c2ccc3c(c2)CCN3S(=O)(=O)c2ccc(Cl)cc2)cc1,-16%,16µM*,?,.,.,.
COc1ccc(/C(C)=N/NC(=O)CNC(=O)COc2ccccc2)c(OC)c1,0%,2%,-4%,-4,-1%,4%
COc1cc(-c2cc(C)c3cccc(OC)c3n2)cc2c1OCCN(C(=O)CCn1ccc(C)n1)C2,9%,23µM*,-16%[9.04 µM],.,.,.
O=C(c1cc2ccccc2oc1=O)N1Cc2ccccc2C(c2ccccc2)C1 (stereo not drawn),23%,.,.,.,.,.
Cc1ccc(NC(=S)NCC(C)N2CCCCC2C)cc1Cl (stereo not drawn),-38%,.,.,.,.,.
CCC(=O)NC(c1ccccc1Cl)c1c(O)ccc2ccccc12 (stereo not drawn),-16%,?,16µM*,18,-28%,-22%
Cc1ccc(S(=O)(=O)N(C)C[C@H]2OCCCC[C@H](C)Oc3ccc(NC(=O)Nc4cccc5ccccc45)cc3C(=O)N([C@@H](C)CO)C[C@H]2C)cc1,-15%,?,-6%,4,0%,0%
Cc1ccc(C(=O)N2C[C@@H](CO)[C@H](c3ccncc3)C2)nc1,34%,.,.,.,.,.
CC1CCN(CCCCOc2ccccc2Br)CC1,-14%,?,?,-23,-6%,-8%
OCC1(O)CCCN(Cc2ccccc2Cn2cccn2)C1 (stereo not drawn),2%,.,.,.,.,.
COCC(=O)N1CCC2CC1c1c(-c3ccc(C(F)(F)F)cc3)cccc12 (stereo not drawn),1%,?,23µM*,4,0%,-4%
CC1(C)Cc2c(C#N)c(Nc3ccccc3)n3c(SCC(=O)N4CCCCC4)nnc3c2CO1,-27%,.,.,.,.,.
CN(C)c1ccc(/C=C/c2ccnc3ccc([N+](=O)[O-])cc23)cc1,.,?,11µM*,.,.,.
COc1ccc2occ(C(=O)c3ccccc3)c2c1,16%,-12%,-12%,-9,0%,-1%
O=C(Nc1ccc(N2CCN(C(=O)c3ccccc3)CC2)c(Cl)c1)c1ccco1,5%,13µM*,16µM*,-79*,?,-20%
Cc1ccc(Nc2cc(C)c3c(O)cccc3n2)cc1C,?,15µM*,21µM*,-9,-25%,-26%
Cc1cc(C)cc(OCC(=O)Nc2cccc(-c3nc4ncccc4o3)c2)c1,8%[57.4 µM],21µM*,23µM*,?,11%,11%
Cc1noc(C)c1-c1cc(NCCN2CCOCC2)ncn1,40µM*,-25%,0%,.,.,.
CC(C)[C@H](NC(=O)N1CCn2c1nc1ccccc12)C(=O)NCc1ccccc1Cl,7%,?,?,2,-7%,-8%
SMILES,12-LOX inh,DT40 TDP1 no CPT,DT40 TDP1 CPT,IL1B secr inh,HT1080 IDH1KD tx,HT1080NT lethal
CC(C)C(=O)Oc1ccc2c(-c3cc4ccccc4oc3=O)cc(=O)oc2c1,3%,.,.,.,.,.
Fc1cccc(-c2cc3nc4c(c(NCc5ccco5)n3n2)CCCC4)c1,-4%,-19%,?,-92*,-13%,?
CCCCN(CCCC)C(=O)CSc1nnc2n(C)c(=O)c3c4c(sc3n12)CCCC4,8%,23µM*,?,9,-5%,-5%
O=C(CSc1ccccn1)Nc1ccc2c(c1)C(=O)c1ccccc1C2=O,?,16µM*,?,0,21µM*,?
O=C(Nc1ccc2nc(SCc3cccc4ccccc34)sc2c1)c1ccc(Cl)cc1,28µM*,.,.,.,.,.
c1ccc2c(CSCCc3ccncc3)cccc2c1,56%,21µM*,23µM*,17,-16%,-12%
Cc1cc(C)c2ccc3nc(C)c(C)c3c2[nH]1,-9%,.,.,.,.,.
O=C1COc2ccc(-c3cc(-c4ccccc4)c4c(n3)-c3cc(Cl)ccc3OC4)cc2N1,-1%,1.2µM*,3.3µM*,.,.,.
Cc1ccccc1NC(=O)c1cc(S(=O)(=O)c2ccccc2)ccc1Cl,348%,?,?,-19,-6%,-9%
Cc1ccc(Cl)cc1N1CCN(C(=O)C2CCC(=O)N(C3CCCCCC3)C2)CC1 (stereo not drawn),121%,2.9µM*,6.5µM*,30,?,-8%
O=C1OCC2=C1C(c1ccc3c(c1)OCO3)CC(=O)N2c1ccc(F)cc1 (stereo not drawn),42%,.,.,.,.,.
Cc1ccc(NS(=O)(=O)c2ccc(C(=O)N3CCN(S(=O)(=O)c4ccccc4)CC3)cc2)cc1,?,7.3µM*,12µM*,3,-12%,-1%
O=C(CSc1ncc(-c2ccc(F)cc2)o1)Nc1ccc(F)c(F)c1,-55%,.,.,.,.,.
